# Only some compounds are listed: those with a hit (about 2.4% of all), similar ones and a draw of the others.
# D2 ag-1 = HTS Assay for Allosteric Agonists of the Human D2 Dopamine Receptor: Primary Screen for Agonists | activation, % at 2 µM | D(2) dopamine receptor (Homo sapiens), P14416 | AID 485358, 2010 | HEK293 T-REx D2 cells, calcium flux agonist mode | 340,000 compounds, 0.53% hits;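 active = activation over 3 SD above normal in the single-dose calcium agonist read, cut at about 30% in these data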; note: 0% is about no effect
# Target sequence (P14416 whole entry, looked up): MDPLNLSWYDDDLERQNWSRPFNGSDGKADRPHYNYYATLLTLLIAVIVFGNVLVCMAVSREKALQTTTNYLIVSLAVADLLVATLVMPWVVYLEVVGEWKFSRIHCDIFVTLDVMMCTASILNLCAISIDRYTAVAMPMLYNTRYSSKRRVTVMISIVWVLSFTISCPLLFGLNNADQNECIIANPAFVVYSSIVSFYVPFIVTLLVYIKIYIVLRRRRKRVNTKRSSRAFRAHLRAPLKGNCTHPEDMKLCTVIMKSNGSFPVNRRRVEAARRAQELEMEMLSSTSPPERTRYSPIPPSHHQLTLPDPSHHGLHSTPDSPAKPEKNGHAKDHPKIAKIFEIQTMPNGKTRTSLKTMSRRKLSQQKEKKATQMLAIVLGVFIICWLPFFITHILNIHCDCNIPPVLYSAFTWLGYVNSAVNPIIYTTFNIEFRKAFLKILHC
#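 Agonism is scored from calcium flux in a force-coupled, inducible HEK293 cell line expressing D2, read kinetically for 180 s after compound addition against dopamine controls.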
# D2 antagonist = HTS Assay for Allosteric Antagonists of the Human D2 Dopamine Receptor: Primary Screen for Antagonists. inhibition, % at 10 µM. D(2) dopamine receptor (Homo sapiens), P14416. 340,000 compounds, 2% hits. HEK293 TREx D2 cells, calcium flux, dopamine EC80; in the data active = inhibition above about 30%; inactive = below that, where a call was filed; note: 0% is about no effect
#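 Compounds are added to dye-loaded, induced HEK293 T-REx cells coupled to calcium release via D2; after a 3 min kinetic read an EC80 dopamine stimulus is given and fluorescence is recorded for 3 more min.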
# D2 PAM-1 = HTS Assay for Positive Allosteric Modulators of the Human D2 Dopamine Receptor: Primary Screen for Potentiators; D(2) dopamine receptor (Homo sapiens), P14416; 340,000 compounds, 0.34% hits; HEK293 T-REx D2, calcium flux, EC20 dopamine potentiation; potentiation, % at 10 µM;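 active = potentiation over 3 SD above the plate norm, cut at about 30% in these data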; note: 0% is about no effect
#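 Potentiation of an EC20 dopamine calcium response measured kinetically over 180 s, after a preceding 180 s compound-only read flagging agonists. Cells: inducible Hek293 Trex D2 line, 4000/well, cultured overnight at 30 C before dye loading.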
# D2 ag-2 = Beta-Arrestin HTS for Positive Allosteric Modulators of the Human D2 Dopamine Receptor: Agonists. D(2) dopamine receptor (Homo sapiens), P14416. DiscoveRx PathHunter D2 beta-arrestin, luminescence, 90 min; 100% = 57 uM dopamine signal. activation, % (test concentration not listed). 360,000 compounds, 0.084% hits. AID 624465, 2012; in the data active = activation above about 40%; inconclusive = between about 15% and that limit
#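 DiscoveRx PathHunter D2 beta-arrestin cells (2,100/well) attached overnight, then compound-stimulated 90 min at 37 C in HBSS/10 mM HEPES/0.1% Tween-20 buffer; beta-galactosidase complementation read by luminescence after 1 h at ambient temperature. Dopamine 57 uM final (EC100) as control.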
# D2 PAM-2 = Beta-Arrestin HTS for Positive Allosteric Modulators of the Human D2 Dopamine Receptor: Potentiators; D(2) dopamine receptor (Homo sapiens), P14416; DiscoveRx D2 beta-arrestin cells, luminescence, 90 min; 100% = 57 uM dopamine signal; potentiation, % (concentration not given with the values); 360,000 compounds, 0.23% hits; in the data active = potentiation above about 50%; inconclusive = mostly about 30% to 49%
#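 PathHunter beta-arrestin assay in DiscoveRx D2 cells. Compounds were added with an EC20 of dopamine (50 nM final) for 90 min at 37 deg C. Luminescence was read 1 h after detection reagent, with 57 uM dopamine as the EC100 control.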
# An asterisk follows results filed as active; ? = inconclusive; nt = no result shown.
SMILES,D2 ag-1,D2 antagonist,D2 PAM-1,D2 ag-2,D2 PAM-2
CCCN(C(=O)Cn1ncc2c([nH]c3ccccc32)c1=O)c1ccc(F)cc1,1,nt,-13,nt,nt
COc1ccccc1NC(=O)CN1C(=O)COc2ccc(S(=O)(=O)N3CCC(C)CC3)cc21,0,-10,-1,-1,-5
Cc1ccc(CNC(=O)Cn2c3ncccc3c(=O)n2-c2ccc(C)cc2)cc1,0,nt,1,nt,nt
COC(=O)c1ccccc1-n1c(CCC(=O)O)ccc1-c1ccc(F)cc1,0,3,0,9,56*
CN(Cc1nccs1)C(=O)C1CCC(=O)N(CCc2ccc(Cl)cc2)C1 (stereo not given),0,33*,-6,-1,-6
COC(=O)c1ccc(C(=O)OC)c(NC(=O)CSCc2ccccc2Br)c1,0,45*,-1,-1,0
Cc1ccc(Cn2c(=O)n(Cc3ccccc3)c(=O)c3c(C)c(C)sc32)cc1,0,nt,-11,nt,nt
Cc1cccc(NC(=O)c2oc3ccc(S(=O)(=O)N(C)C4CCCCC4)cc3c2C)c1C,0,nt,-2,nt,nt
Cc1nn2c3c(cnc2c1-c1ccc(Cl)cc1)C(=O)CC(c1ccc(C(C)C)cc1)C3 (stereo not given),0,nt,10,nt,nt
CCCn1c2ccccc2c2cnn(CC(=O)NC3CCCC(C)C3C)c(=O)c21 (stereo not given),0,35*,-5,0,4
O=C(CN1CCN(Cc2ccccc2Cl)C1=O)NC1CCCCCCC1,-2,31*,0,-1,5
COc1ccccc1CNC(=O)COC(=O)C1CCN(S(=O)(=O)c2ccc(C)c(C)c2)CC1,0,-13,30*,2,5
Cc1ccc(Cl)cc1N1CCN(C(=O)CCS(=O)(=O)c2ccc3c(c2)oc(=O)n3C)CC1,0,nt,-10,nt,nt
O=C(NC(=S)NNC(=O)c1ccc(Cl)cc1Cl)c1cccnc1,1,-1,1,2,-28
Cc1cc(C(C)(C)C)cc(C)c1CC1=NCCN1,23,50*,-30,-1,-21
CCC1CCCCN1C(=O)COc1ccccc1NC(C)=O (stereo not given),-1,-4,32*,0,-13
CCOC(=O)c1cccc(NC(=O)CNS(=O)(=O)c2cccs2)c1,0,10,44*,-3,-4
O=c1[nH]c(N/N=C/c2ccccc2Br)nnc1-c1ccccc1,-2,25,-4,4,-5
COc1ccc2cc3cc(C(=O)N4CCN(c5cccc(Cl)c5)CC4)sc3nc2c1,0,nt,5,nt,nt
CCOC(=O)N1CCN(Cc2cccs2)CC1,38*,-7,1,?,11
CCCCOc1ccc(C(=O)N2CCN(c3ccc(N4CCOCC4)nn3)CC2)cc1,-1,1,-3,2,0
Cc1ccc(S(=O)(=O)N(C)C)cc1NC(=S)NCc1ccco1,0,40*,nt,-4,-43
O=[N+]([O-])c1ccc(CNc2ccc(Cl)cc2)s1,-2,96*,4,11,?
COc1cc(OC)cc(C(=O)Nc2ccc([N+](=O)[O-])cn2)c1,0,50*,-22,4,-21
O=C1CC(c2cccc(O)c2)c2cc3c(cc2N1)OCO3 (stereo not given),-1,nt,4,nt,nt
SMILES,D2 ag-1,D2 antagonist,D2 PAM-1,D2 ag-2,D2 PAM-2
CC(=O)Nc1ccc(S(=O)(=O)N2CCN(Cc3ccccn3)CC2)cc1,4,23,1,-1,-10
COc1ccc(C(CNC(=O)c2ccc(-c3ccccc3Cl)o2)N2CCOCC2)cc1 (stereo not given),1,66*,-39,-4,-40
COc1ccc(Cn2nnnc2C(C(C)C)N2CCN(c3ccccc3OC)CC2)cc1 (stereo not given),0,53*,-9,-1,-4
CCSc1nnc(NC(=O)c2ccc(Br)s2)s1,1,-11,0,-2,-18
COc1ccc(OC)c(NC(=O)CSc2cn(CC(=O)N3CCCCCC3)c3ccccc23)c1,0,nt,0,nt,nt
CCOc1ccc(NC(=O)C2CCN(C(=O)N3CC(C)Oc4ccc(Cl)cc43)CC2)cc1 (stereo not given),0,nt,nt,nt,nt
Cc1c(Cl)cccc1NC(=O)C(C)N(c1ccccc1)S(C)(=O)=O (stereo not given),0,nt,-12,nt,nt
CCc1cccc(NC(=O)CN(C)S(=O)(=O)c2ccc3c(c2)n(C)c(=O)c(=O)n3C)c1,-1,nt,-5,nt,nt
COc1ccc(OC)c(NC(=O)CCN2CCN(c3ccccc3OC)CC2)c1,14,72*,-20,-2,-79
O=C(Nc1ncc(S(=O)(=O)c2ccc([N+](=O)[O-])cc2)s1)c1cccc2ccccc12,26,9,-3,-2,62*
Cc1cc2cc(CNC(=O)c3cccs3)ccc2n1C,52*,1,-12,-2,-7
CC1CCCN(CCOCCOc2ccc(Br)cc2Cl)C1 (stereo not given),1,52*,-27,0,-42
CCN1C(=O)c2ccccc2S(=O)c2ccc(C(=O)N3CCN(c4ccc(F)cc4)CC3)cc21 (stereo not given),15,nt,-10,nt,nt
COc1ccc2[nH]c(C(=O)NCCc3ccccc3)cc2c1,0,16,-8,-3,0
N/C(=N\OC(=O)c1ccc([N+](=O)[O-])cc1)c1ccc(Br)cc1,0,-15,4,14,7
CC(=O)Nc1ccc(S(=O)(=O)c2ccc([N+](=O)[O-])cc2)cc1,0,-2,-1,53*,-3
C=CCNCCCCOc1ccccc1-c1ccccc1,0,49*,-22,-2,-17
Cc1cc(C)c(S(=O)(=O)NCC(c2ccco2)N2CCN(c3ccccc3)CC2)c(C)c1 (stereo not given),1,nt,16,nt,nt
Cc1ccc(C(=S)N2CCN(Cc3ccccc3)CC2)s1,0,50*,-32,4,-9
C=C1CCN([C@@H](CC(C)C)C(=O)N2CCOCC2)S(=O)(=O)c2ccccc21,nt,nt,nt,-1,-10
Cc1ccc(S(=O)(=O)/N=C2/C=C(C3C(=O)CC(C)(C)CC3=O)C(=O)c3ccccc32)cc1,0,6,0,10,110*
CCCC12CN3CC(C)(CN(C1)C31C(=O)Nc3ccc(C)cc31)C2=O (stereo not given),-2,-15,-6,0,9

# Source: PubChem (National Center for Advancing Translational Sciences (NCATS))
